# Screening data from PubChem BioAssay.
# RTF Ca sens inh: cardiac RTF calcium desensitization; P19429+P45379; IANBD-labeled cardiac RTF, Ca2+ fluorescence; inhibition, % at 7.15 µM; hit rate 0.12% among 340,000;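 active = inhibition above the mean inhibition of all tested compounds plus 3 SD, cut at about 17% in these data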;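 also: assay run at fixed EC70 calcium of 1.6 mM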
# CRFR2-BP ag: agonists of human CRF-binding protein/CRF-R2 receptor complex; HEK293 CRF-R2/CRF-BP, calcium dye fluorescence (FLIPR); percent of saturating CRF peptide response; AID 588473; hit rate 0.46% among 350,000; activation, % at 13.2 µM;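 active = activation of at least 50%, plus an integration ratio under a set limit after plate pattern correction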;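 also: plate controls were neutral control wells without compound for no effect and CRF at EC100 for full effect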
# TPT1 inhibitor: inhibitors of Candida albicans tRNA 2'-phosphotransferase TPT1; recombinant caTPT1, FP RNA substrate dephosphorylation; hit rate 0.81% among 300,000; inhibition, % at 5 µM;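 active = inhibition above the mean of all tested compounds plus 3 SD, set per screening campaign, cut at about 24% in these data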;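 also: plate controls were DMSO alone for no effect and ferristatin control at 100 nM for full effect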
# RTF Ca sens act: increases calcium sensitivity of human cardiac regulated thin filaments. P19429+P45379. activation, % at 7.2 µM. AID 493008. hit rate 0.24% among 340,000. IANBD-labeled TnC RTF fluorescence at EC20 calcium; 0% EC20 calcium, 100% full calcium;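 active = activation above the mean over all tested compounds plus 3 SD, cut at about 30% in these data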;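 also: rise in fluorescence read as greater calcium sensitivity of cardiac thin filaments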
# IDE cell inh: cellular human IDE inhibition. hit rate 0.41% among 320,000. HEK cells, FAbetaB cleavage, fluorescence polarization. P14735. inhibition, % at 5.59 µM;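 active = percent inhibition above the average of all tested compounds plus 3 SD, set per screening campaign, cut at about 16% in these data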;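 also: IDE supplied by intact live HEK cells; FP after avidin binding of uncleaved biotin substrate so inhibition keeps polarization high; 0% = DMSO wells and 100% = 60 µM reference IDE inhibitor Ii1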
# Target sequence (P14735 whole entry, looked up): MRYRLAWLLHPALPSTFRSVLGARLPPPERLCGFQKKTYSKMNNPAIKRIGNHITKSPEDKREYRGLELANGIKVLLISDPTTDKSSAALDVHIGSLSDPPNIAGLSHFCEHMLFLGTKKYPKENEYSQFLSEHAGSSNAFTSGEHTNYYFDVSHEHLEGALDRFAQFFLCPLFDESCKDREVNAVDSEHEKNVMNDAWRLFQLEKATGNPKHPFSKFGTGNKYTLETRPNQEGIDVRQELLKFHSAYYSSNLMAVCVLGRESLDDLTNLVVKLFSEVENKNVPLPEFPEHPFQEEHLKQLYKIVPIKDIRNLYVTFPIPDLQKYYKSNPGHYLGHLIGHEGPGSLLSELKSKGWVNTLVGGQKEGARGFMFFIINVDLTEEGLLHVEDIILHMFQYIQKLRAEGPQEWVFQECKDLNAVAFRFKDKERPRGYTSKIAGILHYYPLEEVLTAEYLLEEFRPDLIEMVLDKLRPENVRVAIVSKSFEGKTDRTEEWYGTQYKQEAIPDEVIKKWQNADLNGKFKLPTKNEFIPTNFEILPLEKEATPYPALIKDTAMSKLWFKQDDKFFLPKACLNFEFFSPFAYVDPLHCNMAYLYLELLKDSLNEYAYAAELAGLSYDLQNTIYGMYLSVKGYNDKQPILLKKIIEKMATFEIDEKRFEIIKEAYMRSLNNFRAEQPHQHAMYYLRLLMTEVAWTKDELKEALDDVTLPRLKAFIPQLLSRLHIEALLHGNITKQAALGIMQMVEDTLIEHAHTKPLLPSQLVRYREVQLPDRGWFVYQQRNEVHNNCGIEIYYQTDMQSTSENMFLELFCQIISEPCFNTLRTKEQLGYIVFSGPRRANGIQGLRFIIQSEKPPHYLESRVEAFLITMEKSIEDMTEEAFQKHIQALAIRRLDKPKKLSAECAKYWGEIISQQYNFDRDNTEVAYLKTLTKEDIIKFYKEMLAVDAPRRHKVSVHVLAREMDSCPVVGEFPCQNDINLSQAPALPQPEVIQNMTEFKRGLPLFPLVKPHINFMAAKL
# IDE act: boosts human insulin-degrading enzyme activity in HEK cells; P14735; FAbeta-B cleavage, fluorescence polarization; 0% vehicle, 100% cell-free pure enzyme wells; activation, % at 5.96 µM; hit rate 0.073% among 340,000;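 active = activation above the mean of all tested compounds plus 3 SD, set per screening campaign, cut at about 17% in these data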
# TPT1 inh confirm: TPT1 (C. albicans) inhibition, confirmation | shares compounds with TPT1 inhibitor | hit rate 74% among 2,400 | recombinant caTPT1, fluorescence polarization, RNase T1 coupled | inhibition, % at 5 µM | AID 2149;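 active = inhibition above the primary screen limit, the mean inhibition of all tested compounds plus 3 SD, cut at about 25% in these data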
# RNase T1 counter: counter-screen for TPT1 inhibitors: inhibitors of Aspergillus oryzae RNase T1; shares compounds with TPT1 inhibitor; RNase T1 cleavage, fluorescence polarization, 1536-well; inhibition, % at 5 µM; hit rate 83% among 2,400; AID 2153;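 active = inhibition above the solvent-only control well mean plus 3 SD, limit set per screening run, cut at about 23% in these data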;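 also: plate controls were DMSO wells with enzyme for no effect and wells without RNase T1 for full effect; inhibitors block cleavage so intact labeled substrate keeps polarization high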
# IDE inh confirm: confirmation of human insulin-degrading enzyme inhibitors in cells. inhibition, % at 5.59 µM. shares compounds with IDE cell inh. HEK cells, FAbetaB cleavage, fluorescence polarization. hit rate 51% among 1,200;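 active = mean inhibition across triplicate wells above the cutoff set by the earlier primary insulin-degrading enzyme screen, cut at about 16% in these data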;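 also: 0% = DMSO wells and 100% = 60 µM reference IDE inhibitor Ii1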
# HEK293 tox: kills HEK cells in IDE inhibitor counter-screen; hit rate 28% among 1,200; HEK293 cytotoxicity, ATP luminescence; shares compounds with IDE cell inh; inhibition, % at 5.59 µM; in the data active = inhibition above about 22%;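 also: 0% = vehicle wells and 100% = reference cytotoxic drug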
# An asterisk follows results filed as active; / = not tested or not shown; + = active, no number. Most compounds without a hit are left out; they make up all but 1.5% or so of the library.
SMILES,RTF Ca sens inh,CRFR2-BP ag,TPT1 inhibitor,RTF Ca sens act,IDE cell inh,IDE act,TPT1 inh confirm,RNase T1 counter,IDE inh confirm,HEK293 tox
COc1ccc(N2CCN(C(=O)c3ccc4c(c3)NC(=O)C(CSCc3c(F)cccc3Cl)N4)CC2)cc1 (stereo not given),/,/,66*,/,8,/,12,19,/,/
CC(C)(C)c1nnc(NS(=O)(=O)c2ccc([N+](=O)[O-])cc2)s1,-2,-3,/,-7,/,4,/,/,/,/
COc1cc(/C=C2\Oc3cc(O)ccc3C2=O)ccc1O,-50,71*,47*,41*,62*,-89,51*,59*,143*,9
CC(C)C[C@H](NC(=O)N1CCn2c1nc1ccccc12)C(=O)N[C@@H](C(=O)O)c1ccccc1,3,-1,1,1,0,5,/,/,/,/
CCOc1ccc2[nH]c3c(NCCO)ncnc3c2c1,7,-1,/,-4,/,-2,/,/,/,/
C[C@@H]1CCCCO[C@H](CN(C)S(=O)(=O)c2cn(C)cn2)[C@@H](C)CN([C@H](C)CO)C(=O)c2cc(NC(=O)c3ccncc3)ccc2O1,/,2,/,/,/,/,/,/,/,/
O=C(Cn1c(=O)oc2ccc(Cl)cc21)Nc1ccon1,-4,0,0,-5,-3,7,/,/,/,/
O=C(COc1ccc(Br)cc1Cl)NC(=S)N1CCc2ccccc21,-9,2,-4,-4,2,0,/,/,/,/
CCOCCCNc1ncnc2c1[nH]c1ccccc12,-31,-1,-1,6,21*,-7,/,/,8,38*
CN(C)c1ccc(/C=C2\SC(N3CCCCC3)=NC2=O)cc1,-75,51*,106*,40*,16*,-23,116*,116*,27*,13
COc1cc(-c2nnc(COC(=O)c3ccc([N+](=O)[O-])o3)o2)cc(OC)c1OC,/,0,/,/,/,/,/,/,/,/
COc1ccc(C(=O)N2CCN(c3cccc(Cl)c3)CC2)cc1,1,-2,-4,2,10,5,/,/,/,/
CCN(CC)c1ccc(/C=C2\C(=N)N3N=C(CC(=O)N4CCOCC4)SC3=NC2=O)cc1,-25,109*,137*,38*,20*,-23,174*,164*,36*,6
O=C1/C(=C/c2ccc(O)cc2)SC(=S)N1CC1CCCO1 (stereo not given),-30,37,75*,10,87*,-119,81*,83*,167*,12
CCOc1ccccc1NC(=O)CN1C(=O)COc2ccc(C)cc21,-5,0,1,1,4,-2,/,/,/,/
CCCOc1ccc(/C=C2\SC(=S)N(CC3CCCO3)C2=O)cc1 (stereo not given),6,1,3,-2,0,4,/,/,/,/
N#C/C(=C/c1ccc(N2CCOCC2)o1)c1nc2ccccc2[nH]1,-195,128*,180*,244*,36*,-157,164*,152*,26*,28*
COc1cc2cc(C(c3nnnn3C3CCCC3)N3CCCCC3)c(=O)[nH]c2cc1OC (stereo not given),-8,0,-1,0,-1,2,/,/,/,/
O=c1nc(/C=C/c2ccc(-c3ccc(F)cc3)o2)cc(C(F)(F)F)[nH]1,/,/,110*,/,5,/,106*,106*,/,/
O=[N+]([O-])c1ccc(NC(=S)NCc2ccc(F)cc2)cc1,2,8,-3,8,-1,2,/,/,/,/
COc1cc(C(=O)N2CCN(C(=O)C3COc4ccccc4O3)CC2)cc(OC)c1OC (stereo not given),2,-1,-2,-3,23*,-15,/,/,16,9
Cc1ccc(/C=C2\SC(=S)N(C3CCS(=O)(=O)C3)C2=O)o1 (stereo not given),0,4,5,-1,5,3,/,/,/,/
CN(C)c1ccc(/C=C(\NC(=O)c2ccccc2)C(=O)NCCN2CCOCC2)cc1,-3,1,28*,-2,9,-2,17,23*,/,/
Cc1ccc(-c2c(C(=O)N/N=C/c3cccc(Cl)c3)nnn2-c2nonc2N)cc1,-14,0,-3,2,53*,-42,/,/,45*,10
Cc1[nH]c2ccccc2c1/C=N/NC(=O)c1cccc([N+](=O)[O-])c1,/,-2,3,/,3,/,/,/,/,/
SMILES,RTF Ca sens inh,CRFR2-BP ag,TPT1 inhibitor,RTF Ca sens act,IDE cell inh,IDE act,TPT1 inh confirm,RNase T1 counter,IDE inh confirm,HEK293 tox
C[C@@H](O)CC(=O)O,15,-1,0,4,-2,-1,/,/,/,/
C[C@H](CO)N1C[C@H](C)[C@@H](CN(C)Cc2ccc(C(=O)O)cc2)Oc2ncc(Br)cc2C1=O,/,1,/,/,/,/,/,/,/,/
N#C/C(=C\c1ccc(O)c(O)c1)C(=O)N1CCc2ccccc21,-13,5,36*,0,5,-7,46*,51*,/,/
COc1cc(OC)c(OC)cc1/C=C1\Oc2cc(OS(C)(=O)=O)ccc2C1=O,-20,31,75*,5,20*,-20,71*,78*,18*,6
CCN1CCc2nc(NC(=O)c3ccc4c(c3)OCCO4)sc2C1,-5,11,36*,-2,9,4,21,28*,/,/
CC1CCN(c2ccc3c(c2)S(=O)(=O)c2cccc(C(=O)NC4CC4)c2C3=O)CC1,-10,12,/,5,18*,-7,/,/,19*,16
COc1cc(OC)c(OC)cc1/C=C1\Oc2cc(OCC(=O)N3Cc4ccccc4C[C@H]3C(=O)O)ccc2C1=O,-66,35,73*,32*,62*,-94,81*,85*,106*,0
CC(C)(C)Cc1nnc(NC(=O)c2ccco2)s1,2,1,1,0,8,3,/,/,/,/
COc1cc(/C=C(\C#N)C(=O)c2c[nH]c3ccccc23)cc(OC)c1O,-23,85*,128*,20,38*,-108,156*,143*,159*,3
CCCN(CCC)c1ccc(/C=C/c2ccc3cc(OCC)ccc3n2)cc1,-16,34,57*,14,3,-2,93*,97*,/,/
